VACV mCherry inh: vaccinia inhibition (mCherry reporter); Potency, µM (top dose mostly 36.5 µM), most hits filed as inhibitors; actives 0.63% (n = 310,000); Vaccinia virus mCherry reporter infection, fluorescence; AID 720579; calls by dose curve; tested in A549 cells; note: nearly all actives have a fitted effect of over 35% in size
Pf growth 48h: P. falciparum growth inhibition at 48 hours (one generation) | P. falciparum luciferase growth in erythrocytes, 48 h | Potency, µM (titrated, usually from 28.7 µM), most hits filed as inhibitors | actives 5.9% (n = 310,000)
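In quantitative HTS format, infected erythrocytes bearing luciferase-reporter parasites were treated for a single generation at 37 C. Luminescence after adding detection reagent served as the growth measure.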
AMA1 RON2 block: AMA1-RON2 (P. falciparum) interaction inhibition | AlphaScreen AMA1-biotinylated RON2 peptide binding | Potency, µM (doses to about 58.2 µM), most hits filed as inhibitors | actives 0.2% (n = 360,000); note: nearly all actives have a fitted effect of over 45% in size
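AMA1 (3D7) with his tag at 25 nM final met compounds first, then biotinylated RON2 peptide at 25 nM; detection used donor plus acceptor beads, 10 µg/mL apiece, read by AlphaScreen after 30 min at room temperature.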
VACV Venus inh: vaccinia inhibition (Venus reporter); Vaccinia virus Venus reporter expression, fluorescence; Potency, µM (top dose mostly 36.5 µM), actives largely listed as inhibitors; actives 0.46% (n = 330,000); AID 720580; calls by dose curve; tested in A549 cells; note: nearly all actives have a fitted effect of over 30% in size
Pf growth 96h: P. falciparum growth inhibition at 96 hour, primary screen for plastid delayed-death inhibitors. P. falciparum luciferase reporter growth, 96 h. Potency, µM (series often up to 28.7 µM), hits mostly inhibitors. actives 6.9% (n = 320,000). AID 504834
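Readout is luminescence from an integrated firefly luciferase in P. falciparum. Red cells, 2% hematocrit and 0.05% parasitemia final, were cultured with compound through two parasite generations (96 hours) at 37 C, 5% CO2.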
A number is an active result; i = inactive; ? = inconclusive; nt = no result given. Only some compounds are listed: those with a hit (about 8.7% of all), similar ones and a draw of the others. Unless noted, calls come from the whole dose curve; as a rule, active = well fitted curve in the direction sought with a large enough effect; inconclusive = small, poorly fitted or top-dose-only effect, or another doubt; inactive = no such curve, though single readings can be large; an effect the other way counts as inactive or inconclusive.

SMILES	VACV mCherry inh	Pf growth 48h	AMA1 RON2 block	VACV Venus inh	Pf growth 96h
Cc1ccc2nc(SCC(=O)N3N=C(c4cccs4)CC3c3ccc(F)cc3)nc(=O)n2c1 (stereo unspecified)	i	nt	i	i	nt
CC(C)C(NC(=O)CCNC(=O)c1ccc(C(C)(C)C)cc1)c1nc2ccccc2[nH]1 (stereo unspecified)	i	8.3µM	i	i	?
Cc1ccc(-n2c(Cc3cccn3C)nnc2SCC(=O)Nc2ccc3c(c2)OCO3)cc1	nt	14.7µM	i	nt	?
CN[C@H](C)CCC=C(C)C	i	0.15µM	nt	i	?
CC1CCC(NC(=O)c2ccc(CS(=O)(=O)c3c(Cl)cccc3Cl)o2)CC1 (stereo unspecified)	i	nt	nt	i	nt
COc1ccc(CN(C)Cc2cc(=O)oc3cc(C)c(C(C)C)cc23)cc1OC	i	?	i	i	?
COc1ccc(OC)c(/C=C2\S/C(=N/NC(=O)c3ccc4ccccc4c3)NC2=O)c1	i	i	i	i	6.6µM
CCOc1ccc(NC2=C(Cl)C(=O)N(Cc3ccccc3)C2=O)cc1	i	?	?	i	?
COc1ccc(CCNC(=O)c2nnn(-c3cccc(C)c3)c2N)cc1OC	nt	i	i	nt	nt
COc1ccc(Cc2noc(CN(C)Cc3ccc(-n4cccn4)cc3)n2)cc1OC	nt	i	i	nt	2.1µM
CCCCNC(=O)c1sc2ncnc(N3CCc4ccccc4C3)c2c1C	nt	?	i	nt	14.7µM
COc1cc2c(C#N)c(N3CCN(c4ccccc4OC)CC3)nc(N)c2c(N)n1	nt	2.1µM	i	?	8.3µM
Clc1cccc[n+]1CCCCCC[n+]1ccccc1Cl	i	nt	nt	i	nt
O=C(COCc1cc(-c2cccs2)on1)NCc1ccccc1Cl	i	nt	nt	i	nt
NC(=S)N=Nc1c(O)[nH]c2cc(F)c(F)cc12	3.2µM	?	i	2.2µM	9.3µM
Cc1c2oc3c(C)ccc(C(=O)N[C@@H]4C(=O)N[C@H](C(C)C)C(=O)N5CCC[C@H]5C(=O)N(C)CC(=O)N(C)[C@@H](C(C)C)C(=O)O[C@@H]4C)c3nc-2c(C(=O)N[C@@H]2C(=O)N[C@H](C(C)C)C(=O)N3CCC[C@H]3C(=O)N(C)CC(=O)N(C)[C@@H](C(C)C)C(=O)O[C@@H]2C)c(N)c1=O	nt	0.0048µM	nt	nt	0.0024µM
O=C(c1cc([N+](=O)[O-])ccc1Cl)N1c2ccccc2Sc2ccccc21	?	7.38µM	i	?	2.08µM
Cc1c(C(=O)NCc2ccc3c(c2)OCO3)oc2ccc(S(=O)(=O)N3CCCCCC3)cc12	i	13µM	i	i	?
Clc1cccc(CN2C3=NCCCN3c3ccccc32)c1	nt	i	i	nt	?
CNC(=S)N(Cc1cc2cc(C)cc(C)c2[nH]c1=O)C1CCCC1	i	?	i	i	?
Cc1cc2oc(=O)cc(CN3CCCCC3C)c2cc1C(C)C (stereo unspecified)	i	14.7µM	i	i	?
CC(=O)C1=C(O)C(=O)N(c2cc(C(C)(C)C)on2)C1c1ccc(C(C)C)cc1 (stereo unspecified)	nt	i	i	nt	13µM
COc1nc(NC2CCCCC2)nc(NC(C)(C)C)n1	?	nt	i	?	nt
NCCOc1ccccc1-c1ccccc1	nt	i	i	i	i
CCN(CC(=O)NCc1cccs1)C(=O)COc1cccc(C(F)(F)F)c1	nt	?	i	nt	?
SMILES	VACV mCherry inh	Pf growth 48h	AMA1 RON2 block	VACV Venus inh	Pf growth 96h
O=C(c1ccc2nc[nH]c2c1)N1CCN(c2cccc(Cl)c2)CC1	nt	13.1µM	i	nt	5.86µM
O=C(Nc1ccc2c(c1)OCO2)c1nn(-c2ccccc2)c(=O)c2ccccc12	nt	11.7µM	i	nt	13.1µM
CC1CC(C)CN(S(=O)(=O)c2ccc3c(c2)oc(=O)n3CC(=O)NCc2cccnc2)C1 (stereo unspecified)	?	?	i	i	10µM
CCOc1ncccc1C(=O)Nc1cc(S(=O)(=O)N2CCCCC2)ccc1C	nt	12µM	i	nt	9.3µM
COc1ccc(-n2cccc2/C=C/[N+](=O)[O-])cc1	i	?	i	i	3.3µM
Cn1cccc1Cc1nnc(SCC(=O)Nc2ccc3c(c2)OCCO3)n1-c1ccc(F)cc1	i	i	i	i	i
CCCN1CCN(CCCNC(=O)c2cc3c(=O)n(C)c4ccccc4c3n2C)CC1	nt	nt	i	nt	i
CCOc1ccc2nc(Cl)c(C3CC(c4ccc(OC)cc4)=NN3S(C)(=O)=O)cc2c1 (stereo unspecified)	i	nt	nt	i	nt
O=C(Nc1cccc2ccccc12)N1CCN(c2ccc(F)cc2)CC1	nt	i	i	i	1.5µM
CCOC(=O)Cn1c(=O)oc2cc(S(=O)(=O)Nc3cc(OCC)ccc3OCC)ccc21	nt	?	i	nt	1.5µM
COc1cccc(Oc2ccc(S(=O)(=O)N3CCCC3)cc2[N+](=O)[O-])c1	?	10µM	i	i	?
CCc1ccc(C(=O)COC(=O)C(Cc2c[nH]c3ccccc23)NC(=O)c2ccc(CC)cc2)cc1 (stereo unspecified)	i	nt	nt	i	nt
Cc1ccc(C(=O)Nc2cccc(-c3nc(CNC(=O)c4ccc5ccccc5n4)c(C)o3)c2)s1	i	nt	nt	i	nt
